Casp6 inh: human caspase-6 inhibitors, primary screen, biochemical, VEID-R110 fluorescence, single point, set 2. P55212. purified caspase-6, Z-VEID-R110 cleavage fluorescence. inhibition, % at 12.5 µM. hit rate 0.53% among 350,000;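 active means mean inhibition across replicates at least about 35%, with every replicate also reaching that limit, limit read from the data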
NSD2 inh: NSD2 histone methyltransferase inhibitors, primary screen, biochemical, AlphaScreen, single concentration, set 2. Histone-lysine N-methyltransferase NSD2 (Homo sapiens), O96028. NSD2 peptide methylation, 120 min. inhibition, % at 12.5 µM. hit rate 0.54% among 310,000. AID 743445, 2014; in the data active means inhibition above about 50%
Mot1-301 SUMO: yeast Mot1-301 growth rescue at high temperature, primary screen, SUMOylation pathway inhibitor project, S. cerevisiae, ATP luminescence, 38.5C. S. cerevisiae Mot1-301 growth rescue; percent above DMSO median, 100 means doubled. growth rescue, % at 18.8 µM. hit rate 1% among 320,000. AID 2716, 2010;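 active means every valid replicate shows activation above 250% relative to neutral control wells; inactive means the rest, any valid replicate at or below 250%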
ALR inh: inhibitors of human ALR sulfhydryl oxidase, primary screen, biochemical, H2O2 detection, HRP-luminol luminescence, single point; FAD-linked sulfhydryl oxidase ALR (Homo sapiens), P55789; purified ALR, DTT oxidation; inhibition, % (concentration not given with the values); hit rate 3.8% among 290,000;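 active means mean replicate inhibition above about 79%, with every replicate also reaching it, limit read from the data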
Glyco luc inh: increase of ERlucT glycosylation luciferase signal, primary screen, N-linked glycosylation inhibitor project, D54 ERlucT cells, luminescence, set 2; D54 ERlucT glycosylation luciferase reporter, 24 h; percent of 100 nM tunicamycin response; reporter increase, % at 12.5 µM; hit rate 0.23% among 360,000;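 active means mean luciferase reporter signal, scaled so untreated is 0 and the glycosylation-blocking control 100, at or above a set limit in every replicate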;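 further: luciferase carries N-glycosylation sites so blocking glycosylation raises the light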
CDK5 inh: inhibitors of human CDK5/p35 kinase, primary screen, biochemical, single concentration; Cyclin-dependent kinase 5 (Homo sapiens) + Cyclin-dependent kinase 5 activator 1 (Homo …; Recombinant CDK5/p35, ADP-Glo luminescence, 60 min; AID 488839, 2010; inhibition, % at 10 µM; hit rate 0.01% among 330,000;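 active means highest replicate inhibition of at least 50% and at least 75% of replicates reaching 50%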
Target sequence (Q00535 whole entry, looked up): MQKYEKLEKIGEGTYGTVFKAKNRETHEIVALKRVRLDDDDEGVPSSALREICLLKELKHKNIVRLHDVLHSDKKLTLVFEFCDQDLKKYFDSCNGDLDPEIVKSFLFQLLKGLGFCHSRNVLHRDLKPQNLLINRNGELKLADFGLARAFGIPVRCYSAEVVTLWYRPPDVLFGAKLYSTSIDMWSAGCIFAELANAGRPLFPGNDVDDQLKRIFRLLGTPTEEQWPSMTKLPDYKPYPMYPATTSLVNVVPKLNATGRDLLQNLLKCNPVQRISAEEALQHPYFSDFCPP
Target sequence (Q15078 whole entry, looked up): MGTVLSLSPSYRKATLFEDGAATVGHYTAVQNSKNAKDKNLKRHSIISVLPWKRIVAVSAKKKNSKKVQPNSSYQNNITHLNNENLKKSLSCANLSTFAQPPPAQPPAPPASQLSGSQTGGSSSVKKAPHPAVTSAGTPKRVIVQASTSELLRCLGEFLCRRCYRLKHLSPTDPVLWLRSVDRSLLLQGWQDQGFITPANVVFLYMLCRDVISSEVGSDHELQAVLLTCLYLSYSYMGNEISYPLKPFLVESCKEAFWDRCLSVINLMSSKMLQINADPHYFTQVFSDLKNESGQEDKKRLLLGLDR
A number is an active result; i = inactive; nt = no result shown. Compounds with a hit are over-represented: about 3.9% of the library has one in this group of screens.

SMILES	Casp6 inh	NSD2 inh	Mot1-301 SUMO	ALR inh	Glyco luc inh	CDK5 inh
COc1cc2c(cc1OC)C(c1cccc(OC)c1OC)CC(=O)N2 (centres undefined)	nt	i	i	i	i	i
COc1ccc(S(=O)(=O)N2CCCCN3[C@H](C2)[C@@H](c2ccc(C#CC(C)C)cc2)[C@@H]3CO)cc1	i	nt	nt	nt	nt	nt
COc1cccc(S(=O)(=O)N[C@H]2CC[C@@H](CCNC(=O)Nc3cc(F)ccc3F)O[C@@H]2CO)c1	i	nt	nt	nt	nt	nt
CC1CCC2(CC1)SCC(=O)N2c1ccc(F)cc1 (centres undefined)	i	i	i	98.8	i	i
NC(=O)NCC#Cc1ccc2c(c1)[C@]1(C(=O)N2)[C@H](c2ccccc2OCCO)N2[C@H](c3ccccc3)[C@H](c3ccccc3)OC(=O)[C@H]2[C@@H]1C(=O)O	i	nt	nt	nt	nt	nt
O=C(CSc1ncnc2ccccc12)c1cccs1	i	nt	i	98.8	i	i
O=C(O)c1cc2ccccc2c2c1C(=O)c1ccccc1-2	i	i	nt	nt	i	nt
COc1ccc(N2CCN(C(=O)NC34CC5CC(CC(C5)C3)C4)CC2)cc1	nt	i	nt	85	i	i
Cc1ccc(CNC(=O)CC2Nc3c4ccccc4nc(=S)n3C2=O)cc1 (centres undefined)	i	i	i	i	nt	nt
O=C(CSc1ncnc2ccccc12)N1CCCC1	i	nt	i	i	i	i
Cc1cc(C)c2c(=O)[nH]c(SCC(=O)Nc3ccc(N(C)C)cc3)nc2n1	nt	i	i	99	i	i
CCOc1ccc(-c2nc(CCl)cs2)cc1	i	nt	i	nt	i	i
CC1CC(N(C(=O)c2ccco2)c2ccccc2)c2ccccc2N1 (centres undefined)	nt	i	i	97.5	i	i
Nc1nc(-c2ccccc2)[nH]c(=O)c1N=O	49	i	i	nt	i	i
CCCCN(CC)CCCNC(=O)c1cn(CC)c2ccc(S(=O)(=O)N3CCc4ccccc4C3)cc2c1=O	i	i	i	i	i	i
O=C(C[C@H]1CC[C@H](NC(=O)CN2CCOCC2)[C@H](CO)O1)NCCc1ccccc1	i	nt	nt	nt	nt	nt
COc1ccc(NC(=O)Nc2ccc3c(c2)CC(=O)N([C@@H](C)CO)C[C@H](C)[C@H](CN(C)C)O3)cc1	i	nt	nt	nt	nt	nt
Cc1ccccc1C(=O)NCC(=O)NNC(=S)NC(=O)c1ccccc1	nt	i	i	97.9	i	i
O=C1Cc2c([nH]c3ccc([N+](=O)[O-])cc23)-c2ccccc2N1	i	nt	nt	nt	88.3	i
O=C(O)COc1ccc2nsnc2c1Cl	nt	i	i	i	i	i
COc1ccc(/C(C)=N/NC(=O)c2ccccc2OCc2ccccc2)c(OC)c1	i	i	i	i	32	i
CN1C(=O)SC(Nc2cccc3ccccc23)C1=O (centres undefined)	nt	i	i	90.1	i	i
O=C(CCCc1c[nH]c2ccccc12)N1CCN(c2ccc(N3CCOCC3)nn2)CC1	i	nt	i	90	i	i
CCN(CC)CCC(=O)Nc1cccc2c1C(=O)c1ccccc1C2=O	i	i	i	i	110	i
O=C(NC(=S)Nc1ccc(Br)cc1)C1CCCCC1	i	i	i	i	i	i
SMILES	Casp6 inh	NSD2 inh	Mot1-301 SUMO	ALR inh	Glyco luc inh	CDK5 inh
N#CCC(CNc1ncc(C(F)(F)F)cc1Cl)OC(=O)c1ccc(Cl)cc1 (centres undefined)	nt	i	i	i	i	i
COc1cn(-c2ccccc2)nc1C(=O)NCc1ccc(C)cc1	i	i	i	i	i	i
C=CCn1c(SCc2nc3sc(C(=O)O)c(C)c3c(=O)[nH]2)nnc1-c1ccc(C(C)(C)C)cc1	i	i	i	98.1	i	i
Clc1cccc(N/N=C/c2ccncc2)c1	nt	i	i	94.8	i	i
C[C@@H]1CN([C@H](C)CO)C(=O)c2cc(NC(=O)Cn3cnnn3)ccc2O[C@@H]1CN(C)S(=O)(=O)c1cccs1	i	nt	nt	nt	nt	nt
COc1ccc(/C=N/NC(=O)CSCC(=O)Nc2ccccc2)cc1OC	nt	i	i	i	i	i
